In the library only some 11% were active in any assay of this set; here they are far more common.
BAZ2B inh: blocks human BAZ2B. Q9UIF8. AlphaScreen BAZ2B-H3K14Ac peptide displacement. Potency, µM (top dose mostly 114 µM), hits mostly inhibitors. 360,000 compounds, 4.4% hits. AID 504333; note: nearly all actives have a fitted effect of over 60% in size
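Compounds, titrated to a top concentration of 110 uM, were incubated 30 min at room temperature with preformed BAZ2B/acetyl-K14 H3 peptide complex (50 nM each). Proximity signal was measured by AlphaScreen after 20 min with beads.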
G9a inh: G9a (human) methyltransferase inhibition | G9a H3K9 monomethylation, AlphaScreen, 2 h | Potency, µM (highest dose often 102 µM), usual class: inhibitors | 350,000 compounds, 8.8% hits | AID 504332; note: nearly all actives have a fitted effect of over 75% in size
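Compounds were preincubated with 20 nM G9a for 15 min, after which biotinylated H3K9 peptide (500 nM) and SAM (20 uM) started a 2 h room-temperature reaction. Monomethylated product was quantified by antibody-based AlphaScreen chemiluminescence.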
HP1b binding inh: blocks HP1-beta chromodomain binding to methylated histone tails; P83916; AlphaScreen HP1-beta / biotin-H3K9me3 peptide binding; Potency, µM (top dose mostly 114 µM), most hits filed as inhibitors; 390,000 compounds, 0.56% hits; note: nearly all actives have a fitted effect of over 70% in size
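Compound inhibition of the preformed complex between 50 nM HP1-beta and 50 nM biotinylated H3K9me3 peptide was read by AlphaScreen. Buffer was PBS pH 7.4 with 0.01% Tween-20. Incubations ran 30 min at room temperature, with 10 ug/mL donor/acceptor beads.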
JMJD2A Tudor: blocks the human JMJD2A Tudor domain; O75164; 390,000 compounds, 4.4% hits; AlphaScreen JMJD2A-Tudor / H3K4me3 peptide binding; Potency, µM (top dose mostly 114 µM), hits mostly inhibitors; note: nearly all actives have a fitted effect of over 50% in size
L3MBTL1 block: blocks human L3MBTL1. Q9Y468. 230,000 compounds, 0.66% hits. Potency, µM (series often up to 57.1 µM), usual class: inhibitors. AlphaScreen L3MBTL1–H3K9me1 peptide binding. AID 485360; note: nearly all actives have a fitted effect of over 60% in size
Target sequence (Q9Y468 whole entry, looked up): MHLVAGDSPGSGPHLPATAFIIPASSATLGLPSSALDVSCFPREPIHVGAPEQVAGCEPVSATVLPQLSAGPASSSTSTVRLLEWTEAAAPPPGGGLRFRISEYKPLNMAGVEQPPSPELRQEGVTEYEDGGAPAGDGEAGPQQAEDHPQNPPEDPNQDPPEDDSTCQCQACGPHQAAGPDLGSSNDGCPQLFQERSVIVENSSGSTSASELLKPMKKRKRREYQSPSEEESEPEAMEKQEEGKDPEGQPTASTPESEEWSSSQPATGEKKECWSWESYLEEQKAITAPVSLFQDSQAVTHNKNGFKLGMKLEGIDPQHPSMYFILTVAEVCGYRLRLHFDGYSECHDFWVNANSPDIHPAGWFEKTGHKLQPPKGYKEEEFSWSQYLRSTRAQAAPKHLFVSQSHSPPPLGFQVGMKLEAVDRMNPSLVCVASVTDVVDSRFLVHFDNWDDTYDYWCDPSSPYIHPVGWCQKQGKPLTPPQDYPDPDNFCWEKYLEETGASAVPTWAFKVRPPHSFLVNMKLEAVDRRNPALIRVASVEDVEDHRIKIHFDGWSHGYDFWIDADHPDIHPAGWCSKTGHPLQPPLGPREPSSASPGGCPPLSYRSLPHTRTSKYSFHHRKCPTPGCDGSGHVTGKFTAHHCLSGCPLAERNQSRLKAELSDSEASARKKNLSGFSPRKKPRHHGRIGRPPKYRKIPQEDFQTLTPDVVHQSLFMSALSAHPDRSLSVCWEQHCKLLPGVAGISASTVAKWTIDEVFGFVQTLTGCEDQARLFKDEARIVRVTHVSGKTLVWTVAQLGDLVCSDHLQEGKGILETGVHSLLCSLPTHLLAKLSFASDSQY
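Read-out is AlphaScreen signal from streptavidin donor and nickel chelate acceptor beads (10 ug/mL final each) bridging L3MBTL1 (50 nM) and biotinylated K9-monomethylated H3(1-15) peptide (75 nM), after 30 min compound exposure at room temperature.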
Of the large screens only hits and unclear results are named; the others gave an inactive call. Calls come from the whole dose curve; as a rule, active = well fitted inhibition curve with a large enough effect; inconclusive = small, poorly fitted or top-dose-only effect; inactive = no such curve, though single readings can be large or run the other way.

CCc1ccc(OC(C)C(=O)N2CCC(c3nc4ccccc4s3)CC2)cc1 (centres undefined)	G9a inh inconclusive (no result: L3MBTL1 block)
CNCCCNC(=O)c1ccc(/C=N/O)nc1	BAZ2B inh 22.4µM, G9a inh inconclusive, JMJD2A Tudor 20µM (no result: L3MBTL1 block)
CCCCN(CC)Cc1ccc(CNC(=S)Nc2ccc(C)cc2Cl)o1	G9a inh 35.5µM (no result: L3MBTL1 block)
COc1ccc(N=Cc2nc(-c3ccco3)oc2O)cc1	G9a inh inconclusive
COc1ncc2nc(CCc3ccccc3)c(=O)n(CCC#N)c2n1	none (no result: BAZ2B inh, HP1b binding inh, JMJD2A Tudor, L3MBTL1 block)
COc1cc(/C=N\NC(=O)c2ccc(-c3ccccc3)cc2)ccc1OCC(N)=O	JMJD2A Tudor 89µM (no result: L3MBTL1 block)
O=c1c(-c2ccc(F)cc2)nc2cnc(N3CCOCC3)nc2n1Cc1ccc(F)cc1	none (no result: BAZ2B inh, HP1b binding inh, JMJD2A Tudor, L3MBTL1 block)
CCc1ccc(CN(C(=O)c2ccco2)C2CCS(=O)(=O)C2)cc1 (centres undefined)	G9a inh inconclusive, JMJD2A Tudor 22µM (no result: L3MBTL1 block)
CCN(CCCNC(=O)COc1cc(=O)n(CC)c2ccccc12)c1ccccc1	BAZ2B inh inconclusive, G9a inh 11µM, JMJD2A Tudor inconclusive
COc1cc(C)c(C)cc1S(=O)(=O)Nc1cccc(-c2ccc(N3CCOCC3)nn2)c1	G9a inh inconclusive (no result: L3MBTL1 block)
COc1cccc(C(=O)NCC2OCCc3ccccc32)c1 (centres undefined)	none (no result: L3MBTL1 block)
COc1ccc(C2C=C(c3ccc(Br)cc3)Nc3nc(N4C(=O)CCC4=O)nn32)cc1 (centres undefined)	BAZ2B inh inconclusive, G9a inh 35.5µM, JMJD2A Tudor inconclusive
Cc1ccc(CN2CC(C(=O)Nc3cc(C)ccn3)CC2=O)cc1 (centres undefined)	none
O=C(C[n+]1cccc(CNC(=O)c2ccc(OC(F)F)cc2)c1)Nc1ccc(F)cc1	none
CCCCC(Sc1nc2cc3c(cc2c(=O)n1CCCC(=O)NCc1ccc(OC)cc1)OCO3)C(=O)OCC (centres undefined)	none (no result: L3MBTL1 block)
Cc1ncc(CN2CCCC(C(=O)Nc3ccc(-c4ccco4)cc3)C2)cn1 (centres undefined)	BAZ2B inh 79µM (no result: L3MBTL1 block)
CCC(c1nnnn1CCOC)N1CCN(c2nc3ccccc3s2)CC1 (centres undefined)	G9a inh inconclusive
Fc1ccc(-n2c(-c3ccc4ccccc4n3)n[nH]c2=S)cc1	none
Brc1ccc(-c2nn3c(-c4ccccn4)nnc3s2)o1	BAZ2B inh 18µM, G9a inh 20µM, JMJD2A Tudor 14µM, L3MBTL1 block inconclusive
COc1ccc2c(C)cc(SCC(=O)Nc3ncc(Cl)cc3Cl)nc2c1	G9a inh 25µM
OC(CN1CCOCC1)c1ccc(F)cc1 (centres undefined)	BAZ2B inh 50µM, HP1b binding inh inconclusive, JMJD2A Tudor 20µM
Cc1ccc(Nc2c(-c3ccco3)nc3ccccn23)cc1	BAZ2B inh inconclusive, G9a inh 40µM, JMJD2A Tudor inconclusive
Cc1cc(C)c(NC(=O)Cn2c(=O)n(CCCCC(=O)NCc3ccccc3Cl)c(=O)c3ccccc32)c(C)c1	none (no result: L3MBTL1 block)
COCC1CCCN(C(=O)c2ccc(OC3CCN(Cc4ccccn4)CC3)cc2)C1 (centres undefined)	JMJD2A Tudor 28µM
COC(=O)c1ccccc1NC(=O)CCC(=O)N1CC(C)Sc2ccccc21 (centres undefined)	none (no result: L3MBTL1 block)
COc1cccc2sc(N(Cc3cccnc3)C(=O)C3CCCCC3)nc12	none (no result: L3MBTL1 block)
CC1(C)Cc2c(C#N)c(N)n(-c3ccccc3)c(=S)c2CO1	none (no result: G9a inh)
C#CCOCCOCCOCCNc1nc(N2CCN(C(=O)[C@H]([C@@H](C)CC)n3cc(CCCN=C(N)N)nn3)CC2)nc(N2CCN(C(=O)[C@H]([C@@H](C)CC)n3cc(CCC(=O)O)nn3)CC2)n1	none (no result: BAZ2B inh, G9a inh, L3MBTL1 block)
CCC1Sc2ccc(S(=O)(=O)CCC(=O)Nc3ccc(NC(C)=O)cc3)cc2NC1=O (centres undefined)	none (no result: L3MBTL1 block)
CCc1cccc(C)c1NC(=S)NCc1ccc2[nH]c(C)cc2c1	BAZ2B inh 40µM, G9a inh inconclusive, JMJD2A Tudor inconclusive
CCOC(=O)C1CCCN(C2CC(=O)N(c3cccc(C)c3)C2=O)C1 (centres undefined)	BAZ2B inh inconclusive, G9a inh 28µM, JMJD2A Tudor inconclusive
C/C(=N\NC(=O)c1ccc(N(C)C)cc1)c1cccnc1	BAZ2B inh inconclusive, G9a inh 25.1µM (no result: L3MBTL1 block)
Cc1ccsc1/C=N/n1c(-c2ccccn2)n[nH]c1=S	BAZ2B inh 8.91µM, G9a inh 2.24µM, JMJD2A Tudor 3.16µM, L3MBTL1 block 31.6µM
Cc1ccc(C(=O)Nc2nccs2)cc1	none
Cc1nnc(NC(=O)c2c(-c3ccccc3Cl)noc2C)s1	none
Cc1[nH]c2ccc(C(=O)OC(C)C(=O)N(C)C3CCCCC3)cc2c1C (centres undefined)	BAZ2B inh 56µM, G9a inh 45µM, HP1b binding inh inconclusive, JMJD2A Tudor inconclusive
CCOC(=O)/C(C#N)=C1/CCCCCN1C	none
Cc1ccc(C(=O)Nc2cccc(C(F)(F)F)c2)cc1NC(=O)c1csc(-c2ccncc2)n1	none (no result: L3MBTL1 block)
CCC(c1nnnn1Cc1ccco1)N(CCc1ccccc1)Cc1cc2cc(C)ccc2[nH]c1=O (centres undefined)	G9a inh 40µM

Bioassay records deposited in PubChem by National Center for Advancing Translational Sciences (NCATS).
